This is a sample that favours compounds with a hit; in the whole collection about 4% have one here.
FBA Mtb inh: Mtb FBA enzyme inhibitors, primary screen, biochemical, fluorescence, strain H37Rv | purified M. tuberculosis FBA, fluorescence read-out | hit rate 2.3% among 360,000 | inhibition, % at 1 µM; in the data active = inhibition above about 27%;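 also: 0% = vehicle and 100% = reference inhibitor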
Target sequence (P9WQA3 whole entry, looked up): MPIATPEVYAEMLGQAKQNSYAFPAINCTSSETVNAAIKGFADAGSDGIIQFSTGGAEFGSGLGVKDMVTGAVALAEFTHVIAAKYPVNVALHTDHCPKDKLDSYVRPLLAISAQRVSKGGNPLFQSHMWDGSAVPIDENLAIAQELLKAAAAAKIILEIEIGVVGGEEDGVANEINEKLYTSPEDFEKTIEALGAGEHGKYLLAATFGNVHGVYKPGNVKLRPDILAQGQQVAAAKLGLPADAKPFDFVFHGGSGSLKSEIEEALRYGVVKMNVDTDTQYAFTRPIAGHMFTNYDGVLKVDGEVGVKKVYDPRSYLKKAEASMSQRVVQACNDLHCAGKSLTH
Mtb bLac sens: beta-lactam sensitization of Mtb H37Rv, H37Rv; M. tuberculosis H37Rv growth with meropenem, percent inhibition; inhibition, % at 25 µM; hit rate 0.27% among 330,000; AID 434955, 2010; call rule not given here;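 also: growth measured after seven days incubation then overnight dye step; 0% = bacteria only wells and 100% = bacteria with antibiotic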
MazF activator: activators of E. coli MazEF toxin-antitoxin RNase, primary screen, biochemical, fluorescence, uHTS; Endoribonuclease toxin MazF (Escherichia coli (strain K12)), P0AE70; hit rate 0.32% among 350,000; activation, % at 20 µM; FAM/BHQ RNA-DNA oligo cleavage fluorescence, 5 h; in the data active = activation above about 50%
Target sequence (P0AE70 whole entry, looked up): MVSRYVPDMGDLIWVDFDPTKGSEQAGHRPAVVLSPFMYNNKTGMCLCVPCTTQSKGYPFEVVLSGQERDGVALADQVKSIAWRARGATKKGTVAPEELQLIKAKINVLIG
GDH-TPI counter: GDH-TPI coupling enzyme inhibitors, primary screen, artefact control for M. tuberculosis FBA inhibitor project, biochemical, absorbance, full deck; GDH-TPI coupled enzyme counterscreen, NADH absorbance; inhibition, % at 4.8 µM; hit rate 1.2% among 360,000;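 also: 0% = DMSO wells and 100% = wells lacking the enzyme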
CCHFV vOTU inh: CCHFV vOTU protease inhibitors, primary screen, biochemical, Pep-AMC substrate, fluorescence; Crimean-Congo hemorrhagic fever virus L polyprotein viral ovarian tumor (vOTU) protease …; hit rate 0.55% among 370,000; inhibition, % at 11.5 µM; also: 0% = vehicle wells with enzyme and 100% = no enzyme wells
* = called active by the depositor; . = no result given; + = active, no number. Rule as the data show it, unless noted: active = inhibition above about 30%; inactive = the rest.

SMILES	FBA Mtb inh	Mtb bLac sens	MazF activator	GDH-TPI counter	CCHFV vOTU inh
COc1ccc(Nc2oc(-c3cccs3)nc2C#N)cc1	10	6	-2	16	11
O=C(/C=C(\Nc1ccc(Br)c(F)c1)c1ccccc1)c1ccccc1	.	.	.	.	9
S=C(Nc1ccc(Cl)c(Cl)c1)N1CCCC1	-1	-1	-6	-7	9
NC(=O)CSc1nnc(-c2cc(-c3cccs3)nc3ccccc23)o1	18	4	59*	16	-26
COc1ccc(C(=O)COC(=O)c2cc3ccccc3oc2=O)c(OC)c1	6	46	0	6	22
Cc1cccn2c(=O)c3cc(C(=O)NCc4ccco4)c(=N)n(C4CCCCC4)c3nc12	85*	-2	7	1	.
COc1ccc2c(CC(=O)NCC3CCC(C(=O)O)CC3)cc(=O)oc2c1 (stereo not given)	133*	-2	2	25	-40
Cn1c(=O)c2cc(S(=O)(=O)N3CCN(c4ccc(F)cc4)CC3)ccc2n(C)c1=O	.	.	.	.	0
CN(C)CCNc1oc(COc2cccc(Cl)c2)nc1C#N	2	-16	-1	-1	-9
O=C(OCCN1CCN(C2CN(Cc3cn(Cc4ccccc4F)nn3)S(=O)(=O)C2)CC1)c1cc2ccccc2o1 (stereo not given)	.	.	.	.	-1
C/C(=N\Nc1ccc(C(=O)O)cc1)c1ccc(S(=O)(=O)NCc2ccco2)cc1	1	15	3	54*	17
COC(=O)N/N=C/c1ccc(-c2cc(Cl)cc(Cl)c2)o1	-5	6	4	46*	14
COc1cc(-n2c(N)c(C(=O)NCc3ccco3)c3nc4ccccc4nc32)cc(OC)c1OC	14	-3	-2	12	-13
COC(=O)/C=C/C1=CN(Cc2ccccc2)CCC1=O	-2	6	-9	61*	8
O=C(Nc1ccc(Cl)c(Cl)c1)C1CCCN(c2nnc(-n3cccc3)s2)C1 (stereo not given)	.	.	.	.	12
Cc1c(C(=O)N/N=C/c2ccc(O)cc2)sc(=S)n1C	-3	3	21	43*	-1
COc1ccccc1-c1cc(C(=O)N/N=C/c2ccc(C)o2)c2ccccc2n1	0	.	8	49*	9
Cc1ccc(-c2cc(-c3ccc(C)cc3)[n+](-c3ccc(C(=O)O)cc3)c(-c3ccc(C)cc3)c2)cc1	19	8	-2	24	-1
Cc1nccc(-c2sc(-c3cccs3)nc2C)n1	+	-9	5	26	-246
COc1ccc(C2(CCN=Cc3ccc(N(C)C)cc3)CCOC(C)(C)C2)cc1 (stereo not given)	0	1	-8	29	-4
Cc1ccccc1CNC(=O)C1C2C=CC3(CN(Cc4ccccc4)C(=O)C13)O2 (stereo not given)	.	.	.	.	0
CCn1c2ccccc2c2cc(NC(=O)COC(=O)c3cc(F)ccc3C)ccc21	.	.	.	.	-1
Cc1cc(=O)oc2c3c(cc(OCC(=O)NC(Cc4ccc(Cl)cc4)C(=O)O)c12)OC(C)(C)CC3 (stereo not given)	+	-3	-14	14	-188
Cc1ccc(NS(=O)(=O)c2ccc(NC(=O)c3cccs3)cc2)cc1	2	-2	74*	-4	7
CN(C)c1ccc(C=O)c(Oc2ccccc2)c1	-2	.	7	38*	4
SMILES	FBA Mtb inh	Mtb bLac sens	MazF activator	GDH-TPI counter	CCHFV vOTU inh
CCOC(=O)c1c(C)[nH]c(C)c1S(=O)(=O)N1CCOCC1	0	0	9	1	-8
Cc1cccn2c(=O)c3cc(C(=O)NCC4CCCO4)c(=N)n(C4CCCC4)c3nc12 (stereo not given)	+	3	11	11	-345
COCCCNc1oc(-c2ccccc2OC)nc1C#N	+	.	-3	40*	-111
c1ccc2c(c1)CCN(c1nc3ccccc3n3cnnc13)C2	5	0	10	4	-1
CCCCC[C@@H]1C=C(C(=O)O)[C@H](c2ccc(CC)cc2)N1S(=O)(=O)c1ccc(C)cc1	3	-1	1	4	2
CC1(C)CC(=O)c2cc(OCC(=O)N3CCN(c4ccccc4F)CC3)ccc2O1	18	0	-5	7	-16
Cc1ccc(C2=NN(S(C)(=O)=O)C(c3cccs3)C2)cc1 (stereo not given)	1	-8	8	3	6
O=C(Nc1ccc(-c2nc3ccccc3[nH]2)cc1)c1ccco1	-1	-4	2	42*	.
O=C(CSc1ccc([N+](=O)[O-])cn1)Nc1nccs1	-3	81	-5	34*	2
CC1CCC/C(=C\c2ccc(O)cc2)C1=O (stereo not given)	0	3	0	32*	4
COCCCNC(=O)[C@@H](Cc1ccccc1)NC(=O)[C@H]1O[C@@H](n2ccc(=O)[nH]c2=O)[C@H](O)[C@@H]1O	.	.	.	.	-8
O=C(Nc1ccccc1)Nc1nc2ncccn2c1-c1ccc(C(F)(F)F)cc1	.	.	.	.	-28
CCOC(=O)c1sc(NC(=O)CSc2nc(C)cc(C)n2)c(C#N)c1C	7	-18	-6	32*	-3
CCOC(=O)Cn1cc(CN2C(C(=O)OC)CN(C3CC3)CCS2(=O)=O)nn1 (stereo not given)	.	.	.	.	-2
N#Cc1c(N)n(CCNC(=O)c2ccc(Cl)cc2)c2nc3ccccc3nc12	199*	-1	11	18	-185
CCn1c(=O)c(=O)[nH]c2cc(C(=O)N3CCN(Cc4ccc5c(c4)OCO5)CC3)ccc21	1	-2	7	7	2
COc1ccc(OC)c(NC(=S)NCCN2CCOCC2)c1	-1	0	4	0	6
O=C(Cn1c(-c2cncs2)nc2ccccc21)N1CCOCC1	.	.	.	.	-10
CCCCN(CC)CCCNC(=O)c1cn(CC(C)C)c(=O)c2c1c1ccccc1n2C	20	11	7	7	-31
C/C(=N\NC(=O)c1ccc(NS(=O)(=O)c2cccs2)cc1)c1ccc(O)cc1O	1	-8	9	68*	28
CCC(C)Sc1ccc(-c2nc3ccc(C)cn3c2NCc2ccccc2)cc1OC (stereo not given)	116*	99	4	42*	.
CN1c2ccccc2-c2nc3ccccc3n2C1c1ccccn1 (stereo not given)	47*	71	-1	9	-136
CS(=O)(=O)c1ccc2nc(NC(=O)c3cc4ccccc4o3)sc2c1	5	-2	3	47*	8

Screening results deposited in PubChem by several laboratories.
